These results are taken from PubChem BioAssay (EPA / NIEHS).

Calls of active or inactive are those of the source. How the source made its calls: active means hit-call score of the fitted dose curve at least 0.9, where 1 is the maximum; inactive means score below 0.9.

Read-out in assay [1]: TIMP metallopeptidase inhibitor 1 (TIMP1), TIMP1 (gene 7076)
Description: BSK_hDFCGF_TIMP1: BioMAP Diversity Plus: hDFCGF Assay for TIMP metallopeptidase inhibitor 1 (TIMP1) Biomarker Activity (AID 2283062). Particulars: primary human foreskin fibroblasts; actives raise or lower the signal. Summed up:
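Primary human foreskin fibroblasts in the hDFCGF system were dosed with compound for 24 h, then TIMP-1 was measured by ELISA. Activity was fitted bidirectionally relative to DMSO control; parallel SRB staining assessed cytotoxicity.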

Read-out in assay [2]: Matrix Metallopeptidase 1 (MMP1), MMP1 (gene 4312)
Description: BSK_hDFCGF_MMP1: BioMAP Diversity Plus: hDFCGF Assay for Matrix Metallopeptidase 1 (MMP1) Biomarker Activity (AID 2283064). Particulars: primary human foreskin fibroblasts; actives raise or lower the signal. Summed up: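 ELISA read-out of MMP1 from human foreskin fibroblasts (primary skin cells), 24 h post-dose. Gain or loss of signal was fitted bidirectionally versus DMSO negative control; cytotoxicity was checked by SRB in parallel cultures.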

Read-out in assay [3]: Intercellular Adhesion Molecule 1 (ICAM1), ICAM1 (gene 3383)
Kind of assay: BSK_KF3CT_ICAM1: BioMAP Diversity Plus: KF3CT Assay for Intercellular Adhesion Molecule 1 (ICAM1) Biomarker Activity (AID 2283067). As to conditions: primary human keratinocytes with fibroblasts; actives raise or lower the signal. Summed up: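 Human keratinocyte plus foreskin fibroblast primary co-culture was exposed to chemical for 24 h. ICAM-1 was then quantified by ELISA, and the data were fit bidirectionally against DMSO as the negative control and baseline.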

Read-out in assay [4]: Interferon-gamma inducible Protein 10 (IP10), CXCL10 (gene 3627)
Description: BSK_KF3CT_IP10: BioMAP Diversity Plus: KF3CT Assay for Interferon-gamma inducible Protein 10 (IP10) Biomarker Activity (AID 2283068). As to conditions: primary human keratinocytes with fibroblasts; actives raise or lower the signal. Summed up: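 Signal is secreted/surface IP-10 by ELISA in a human primary skin co-culture of keratinocytes and foreskin fibroblasts, taken 24 h post-dosing; DMSO served as negative control.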

The nature of assay [5]: BSK_KF3CT_SRB: Viability Assessment in the BioMAP Diversity Plus: KF3CT Assay (AID 2283069).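 Further: total protein by sulforhodamine B staining as a cytotoxicity measure; read 24 h after compound addition; fitted for both signal gain and loss against DMSO baseline.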 Particulars: primary human keratinocytes with fibroblasts. Summed up: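 SRB read-out at 560 nm (0.1% stain, TCA-fixed cells) gauges overt cytotoxicity in a human skin keratinocyte–fibroblast co-culture 24 h post-dosing. Signal change was fitted bidirectionally relative to DMSO control.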

Read-out in assay [6]: Interleukin-1 alpha (IL1a), IL1A (gene 3552)
Kind of assay: BSK_KF3CT_IL1a: BioMAP Diversity Plus: KF3CT Assay for Interleukin-1 alpha (IL1a) Biomarker Activity (AID 2283070). As to conditions: primary human keratinocytes with fibroblasts; actives raise or lower the signal. Summed up:
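Primary skin co-culture (keratinocytes, foreskin fibroblasts), 24 h exposure; ELISA for IL-1a; bidirectional curve fit vs DMSO.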

Read-out in assay [7]: TIMP metallopeptidase inhibitor 2 (TIMP2), TIMP2 (gene 7077)
Description: BSK_KF3CT_TIMP2: BioMAP Diversity Plus: KF3CT Assay for TIMP metallopeptidase inhibitor 2 (TIMP2) Biomarker Activity (AID 2283071). As to conditions: primary human keratinocytes with fibroblasts; actives raise or lower the signal. Summed up: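 Measurements come from ELISA detection of TIMP-2 at 24 hours in a dosed human keratinocyte and foreskin fibroblast co-culture. DMSO serves as negative control and baseline.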

Read-out in assay [8]: Plasminogen activator inhibitor-1 (PAI1), SERPINE1 (gene 5054)
Description: BSK_hDFCGF_PAI1: BioMAP Diversity Plus: hDFCGF Assay for Plasminogen activator inhibitor-1 (PAI1) Biomarker Activity (AID 2283066). As to conditions: primary human foreskin fibroblasts; actives raise or lower the signal. Summed up: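 Human skin fibroblast cultures receive chemical for 24 h before PAI-1 is measured by ELISA; signal changes are fitted bidirectionally against DMSO-treated wells.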

Read-out in assay [9]: Vascular cell adhesion molecule 1 (VCAM1), VCAM1 (gene 7412)
Kind of assay: BSK_hDFCGF_VCAM1: BioMAP Diversity Plus: hDFCGF Assay for Vascular cell adhesion molecule 1 (VCAM1) Biomarker Activity (AID 2283065).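 On AC50: VCAM-1 protein level quantified by ELISA after 24 h chemical exposure.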 Particulars: primary human foreskin fibroblasts; actives raise or lower the signal. Summed up:
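Primary human foreskin fibroblasts (hDFCGF system) were dosed with chemical and VCAM-1 was measured by ELISA 24 h later. Bidirectional curve fitting used DMSO as negative control and activity baseline.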

In the case of `Nc1cccc2c(N)cccc12`, the outcome in assay [1], in assay [2], in assay [3], in [4], in assay [5] and in assay [6] was inactive. For the same molecule, the result in [7] was inactive.

Turning to `CC(C)CCCCCCOC(=O)CCCCC(=O)OCCCCCCC(C)C`, the outcome in assay [1], in [2], in assay [3], in assay [4], in assay [5] and in assay [6] was inactive. The result in assay [7] was inactive.

As to `CC[C@H](C)[C@@H](C(=O)O)n1sc2ccccc2c1=O`, the result in assay [1], in assay [2], in assay [8], in assay [3], in assay [4] and in assay [5] was inactive. Also, the result in assay [6] and in [7] was inactive.

Consider `c1ccc2c(c1)Cc1ccccc1-2`, for which the result in assay [1], in assay [2], in assay [3], in assay [4], in [5] and in [6] was inactive. Also, the result in assay [7] was inactive.

Regarding `CCC(=C(c1ccc(O)cc1)c1ccc(OCCN(C)C)cc1)c1ccccc1`, the AC50 was 12.1 µM (active) in [1]; 10.7 µM (active) in assay [2]; 10.7 µM (active) in assay [9]; 12.3 µM (active) in [3]; 10.4 µM (active) in assay [4]; 8.81 µM (active) in [5]. Also, the AC50 was 9.91 µM (active) in assay [6] and 10.5 µM (active) in assay [7].

For `CCCCOCCO`, the outcome in assay [1], in assay [2], in assay [8], in assay [3], in assay [4] and in [5] was inactive. In addition, the outcome in assay [6] and in [7] was inactive.

In the case of `O=c1c(-c2ccc(O)cc2)coc2cc(O)ccc12`, the outcome in assay [1], in assay [2], in assay [3], in [4], in assay [5] and in [6] was inactive. Moreover, the outcome in [7] was inactive.

Turning to `CCCCCCCC(=O)O`, the outcome in assay [1], in assay [2], in assay [9], in [3], in assay [4] and in assay [5] was inactive. Besides, the result in assay [6] and in assay [7] was inactive.

For the molecule `O=C(O)c1ccccc1C(c1ccc(O)cc1)c1ccc(O)cc1`, the outcome in [1], in [2], in assay [3], in assay [4], in assay [5] and in assay [6] was inactive. The result in [7] was inactive.

Take `Cc1cc(C)c(O)c(C)c1`: the result in assay [1], in [2], in assay [3], in assay [4], in assay [5] and in assay [6] was inactive. For the same molecule, the outcome in assay [7] was inactive.

On to `Oc1cccc(O)c1`, for which the outcome in assay [1], in [2], in [3], in [4], in assay [5] and in [6] was inactive. In addition, in assay [7], the result was inactive.

Consider `CC(C)(C)CC(C)(C)c1ccc(O)c(-n2nc3ccccc3n2)c1`, for which the outcome in [1], in [2], in assay [3], in assay [4], in assay [5] and in assay [6] was inactive. Moreover, in [7], the result was inactive. Besides, in assay [8], the AC50 is 11.3 µM (active).

In the case of `NC(=O)N1C(=O)C(C(=O)c2cc(Cl)cs2)c2cc(F)c(Cl)cc21` (configuration not stated), the AC50 was 5.17 µM (active) in assay [1]; 10.3 µM (active) in assay [2]; 12.4 µM (active) in assay [3]; 8.07 µM (active) in assay [4]; 6.16 µM (active) in assay [5]; 12.9 µM (active) in assay [6]. Besides, the AC50 in assay [7] was 11.2 µM (active).

With `FC(F)(I)C(F)(F)C(F)(F)C(F)(F)C(F)(F)C(F)(F)I`, the AC50 is 6.72 µM (active) [middle of 5 runs] in [1]; 5.8 µM (active) [middle of 5 runs] in assay [2]; 3.81 µM (active) [middle of 5 runs] in assay [9]; 9.2 µM (active) [middle of 5 runs] in [3]; 7.76 µM (active) [middle of 5 runs] in assay [4]; 8.99 µM (active) [middle of 5 runs] in [5]. For the same molecule, the AC50 in assay [6] was 7.77 µM (active) [middle of 5 runs]; in assay [7], 13.2 µM (active) [middle of 5 runs].

As for `CCc1ccc(CCOc2ccc(CC3SC(=O)NC3=O)cc2)nc1` (configuration not stated), the result in [1], in assay [2], in assay [8], in assay [3], in assay [4] and in [5] was inactive. The result in assay [6] and in [7] was inactive.

For `CC[C@H](c1ccc(O)cc1)[C@@H](CC)c1ccc(O)cc1`, the outcome in assay [1] was inactive. Moreover, the AC50 is 31.2 µM (active) in [2]; 32.9 µM (active) in assay [3]; 26.5 µM (active) in [4]; 32.5 µM (active) in [5]; 32 µM (active) in [6]; 31.6 µM (active) in assay [7].

For the molecule `CCOC(=O)CC(O)(CC(=O)OCC)C(=O)OCC`, the result in assay [1], in assay [2], in assay [3], in [4], in [5] and in assay [6] was inactive. The result in assay [7] was inactive.

Take `CCc1nn(C2CCCCC2)c2cc(C3(C#N)CCC(C(=O)O)CC3)ccc12` (configuration not stated): the AC50 was 3.54 µM (active) in assay [1]; 8.18 µM (active) in [2]; 5.35 µM (active) in assay [8]; 28.1 µM (active) in assay [4]; 11.5 µM (active) in assay [7]. In addition, the outcome in assay [3], in assay [5] and in [6] was inactive.

As to `N#C[C@@H]1CC(F)(F)CN1C(=O)CNC1CC2CCC(C1)N2c1ncccn1` (some centres not stated), the result in assay [1], in assay [2], in assay [8], in assay [3], in assay [4] and in assay [5] was inactive. Further, the result in [6] and in assay [7] was inactive.

In general, AC50 refers to the concentration giving half of the maximal activity seen.
